# ASK1 inh – inhibitors of human ASK1 kinase; Q99683; AlphaScreen MKK6 phosphorylation by ASK1, luminescence; inhibition, % at 7.44 µM; 22,000 compounds, 0.99% hits; in the data active = inhibition above about 35%;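 also: 0% = median of compound wells and 100% = no enzyme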
# ULK1 primary – inhibitors of human ULK1 kinase; O75385; AlphaScreen Atg13 phosphorylation by ULK1, luminescence; inhibition, % at 5.96 µM; 30,000 compounds, 1.9% hits; AID 1259251; in the data active = inhibition above about 43%;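 also: 0% = median of compound wells and 100% = no enzyme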
# Active calls of the source: *; · = no result shown; ! = repeats disagree. Compounds with a hit are over-represented: about 2.4% of the library has one in this group of screens.
SMILES,ASK1 inh,ULK1 primary
COc1ccc(CCNc2nc(Nc3ccc(C(F)(F)F)cc3)nc3c2ncn3-c2ccsc2)cc1,10,-1
Cc1nn(C)c(C)c1-c1nc(Nc2ccc(N3CCOCC3)cc2)c2ncn(-c3ccccc3)c2n1,20,4
FC(F)(F)c1ccc(Cn2cnc3c(NCc4cccc(C(F)(F)F)c4)nc(N4CCN(Cc5ccc6c(c5)OCO6)CC4)nc32)cc1,29,15
CC(=O)Nc1ccc(Nc2nc(N3CCOCC3)nc3c2ncn3C(C)C)cc1,3,32
COc1ccc(C(=O)c2oc3ccc(NC(=O)c4ccc(OC)c(OC)c4)cc3c2C)cc1,·,3
Cc1ncn(-c2ccc(Nc3ncc(Cl)c(Nc4ccccc4-c4ncn(C)n4)n3)cc2)n1,10,2
N#Cc1cccc(-n2ncc3cc(Nc4ccccc4Cl)ccc32)c1,-10,-2
Cc1ccc(-c2cccc3cnc(Nc4ccc(C(=O)N5CCCC5)cc4)nc23)cn1,-14,63*
Cn1nccc1Nc1ccc(N2CCC(C(=O)Nc3ccc(N4CCOCC4)cc3)CC2)nn1,3,19
Cn1c(Nc2cccc(C(=O)NC3CC3)c2)nc2ccccc21,2,-6
CNC(=O)c1cc(F)ccc1Nc1cc(Nc2ccc(N3CCCC3=O)cc2)ncc1C(F)(F)F,12,73*
COc1ccc(Nc2ncc(-c3ccccc3)cn2)cc1,·,4
CNC(=O)c1ncccc1Nc1cc(Nc2ccc3c(c2)NC(=O)C3)ncc1C(F)(F)F,9,4
Cn1cc(-c2cc(Nc3ccc(N4CCOCC4)cc3)ncc2Cl)cn1,-1,61*
Nc1cc(C2=C3C=C(Br)N=C3C(=O)NCC2)c(O)[nH]1,17,31
CNC(=O)c1cc(N2CCOCC2)ccc1Nc1cc(Nc2ccc3c(c2)CC(=O)N3)ncc1C(F)(F)F,0,82*
CC(C)n1cnc2c(NCc3ccccc3)nc(NCCCN3CCCC3=O)nc21,-1,27
O=C(NCc1cccnc1)c1cnc(Nc2ccncn2)s1,0,9
Cn1cc(-c2ccc3cnc(Nc4ccc(N5CCOCC5)nc4)nc3c2Cl)cn1,22,78*
Cc1noc(C)c1-c1cccc(C(=O)NCc2ccccc2)n1,-10,-6
CC(C)n1cnc2c(Nc3ccccc3)nc(Nc3cccnc3)nc21,-9,52*
NC(=O)c1ccccc1Nc1ccnc(-c2cc(Cl)ccc2F)c1,-14,-19
FC(F)(F)c1ccc(Cn2cnc3c(NCc4cccc(C(F)(F)F)c4)nc(-c4ccc(N5CCOCC5)nc4)nc32)cc1,28,-2
COc1cc(Nc2nc(NCc3ccc4c(c3)OCO4)nc3nc[nH]c23)cc(OC)c1OC,21,-14
CCNc1nc(Nc2ccc(N3CCOCC3)cc2)c2ncn(C(C)C)c2n1,8,34
SMILES,ASK1 inh,ULK1 primary
CCCNc1nc(Nc2ccc(N3CCOCC3)cc2)ncc1C,16,9
c1ccc(Nc2nc(Nc3ccc(N4CCOCC4)cc3)nc3c2ncn3-c2ccsc2)cc1,29,41
c1cc(N2CCOCC2)ccc1Nc1nc(Nc2ccc(N3CCOCC3)cc2)c2ncn(C3CCCCC3)c2n1,-12,53*
COc1ccc(CCNc2nc(Nc3ccc(N4CCOCC4)cc3)nc3c2ncn3C(C)C)cc1,25,-4
C[C@@H]1CN(C(=O)Nc2cccc(Nc3nccc(-c4ccc(N5CCC(O)CC5)c(C#N)c4)n3)c2)C[C@H](C)O1,-16,76*
CNC(=O)c1ccccc1Nc1cc(Nc2ccc(C(=O)N3CC[C@H](O)C3)cc2OC)ncc1C(F)(F)F,8,88*
CC[C@@H](C(=O)[C@@H](C)[C@@H](O)[C@H](C)[C@@H]1O[C@@H]([C@@H](CC)C(=O)O)CC[C@@H]1C)[C@H]1O[C@]2(C=C[C@@H](O)[C@]3(CC[C@@](C)([C@H]4CC[C@](O)(CC)[C@H](C)O4)O3)O2)[C@H](C)C[C@@H]1C,·,-4
CCNc1nc(Nc2ccccc2)c2ncn(C(C)C)c2n1,15,57*
COc1cccc(CN(CCCN(C)C)C(=O)Nc2ccc(-c3cn[nH]c3)cc2OC)c1,-8,-10
O=C1c2c(O)ccc(O)c2C(=O)c2c(NCCNCCO)ccc(NCCNCCO)c21,·,43*
Cc1cc(Nc2ccc(OCCN3CCCCC3)cc2)nc(-c2cccc(OC(F)(F)F)c2)n1,-12,-23
Cn1cc(-c2ccc3cnc(Nc4ccc(-n5cnc(-c6ccccn6)n5)cc4)nc3c2)cn1,8,17
CN(Cc1ccccc1)C(=O)c1ccc(-c2cnn(C)c2)nc1,·,6
NC(=O)c1ccccc1Nc1nc(Nc2ccc(N3CCOCC3)c(F)c2)ncc1Cl,-65,72*
Cn1cc(-c2nc(Nc3ccc(-n4cnc(N5CCC(O)CC5)n4)cc3)ncc2Cl)cn1,-95,71*
Cn1cnnc1-c1ccc(Nc2nccc(-c3ccc(NS(C)(=O)=O)cc3)n2)cc1,1,-14
Oc1ccc(CCNc2nc(N3CCN(Cc4ccc5c(c4)OCO5)CC3)nc3c2ncn3-c2ccccc2)cc1,30,10
c1ccc(OCCNc2nc(-c3ccc(N4CCOCC4)nc3)nc3c2ncn3-c2ccccc2)cc1,8,4
COc1cc2nc(Nc3nc4ccccc4n3C)nc(Nc3ccc4c(c3)OCO4)c2cc1OC,-5,-1
COc1cc(N2CCOCC2)ccc1Nc1cc(NC(C)(C)c2ccccc2)c(C(F)(F)F)cn1,-13,22
c1ccc(OCCNc2nc(Nc3ccc4ncccc4c3)nc3nc[nH]c23)cc1,10,28
COc1cc(OC)nc(Oc2ccccc2/C=N/Nc2ccc(Cl)nn2)n1,·,-5
CCCNC(=O)Cc1cn(-c2ccc(Nc3ccc(N4CCOCC4)cc3)nn2)c2ccccc12,6,15
CCCNc1ncnc2nc(-c3ccc(OC)nc3)[nH]c12,18,14
Cc1ncn(-c2ccc(Nc3ncc(Cl)c(-c4cn[nH]c4)n3)cc2)n1,-43,73*
SMILES,ASK1 inh,ULK1 primary
FC(F)(F)c1cccc(CNc2ccnc(NCCN3CCOCC3)n2)c1,-27,-12
CC(C)n1c(NCc2cccnc2)nc2c(NCc3cccc(C(F)(F)F)c3)ncnc21,2,-3
Cc1cnc(NCc2ccc3c(c2)OCO3)nc1NCCO,-3,1
CC(C)c1cc(C(C)C)c(CC(=O)NS(=O)(=O)Oc2c(C(C)C)cccc2C(C)C)c(C(C)C)c1,·,85*
CN(C)Cc1cnc(Nc2ccc(N3CCOCC3)cc2)cc1Nc1ccccc1C#N,13,5
NC(=O)CSc1nnc(-c2ccccc2Br)n1-c1ccccc1,·,-9
Nc1cc(Nc2ccccc2CO)c(C(F)(F)F)cn1,9,56*
CC(=O)Nc1ccc(NC(=O)c2cncc(-c3c(C)nn(C)c3C)c2)cc1,-19,15
Cc1cnc(Nc2ccc(-n3ccnc3)cc2)nc1N,-12,23
O=C1CCCN1CCn1cnc2c(NCCO)nc(NCCN3CCOCC3)nc21,-16,1
CCCNc1nc(Nc2cc(OC)c(OC)c(OC)c2)nc2nc[nH]c12,-41,59*
CC(C)n1cnc2c(Nc3ccc(N4CCOCC4)cc3)nc(Nc3ncccn3)nc21,-13,16
CNC(=O)c1ccccc1Nc1cc(Nc2ccc3c(c2)CC(=O)N3)ncc1C(F)(F)F,0,73*
COc1ccc(-c2nccc(Nc3ccc(NC(C)=O)cc3)n2)cn1,7,2
Cc1cnc(Nc2ncccn2)nc1NC1CC1,-22,16
CCN(CC)C(=O)C1CCCN(c2ncc(C(=O)Nc3ccc(N4CCOCC4)cc3)s2)C1 (centres undefined),-15,49*
O=C1CCCN1CCCNc1nc(Nc2ccc(C(F)(F)F)cc2)nc2nc[nH]c12,8,53*
OCCNc1nc(NCc2ccc3c(c2)OCO3)nc2nc[nH]c12,1,4
CC(C)C[C@H](O)C(=O)N1CCC(Nc2ccc3[nH]ncc3c2)CC1,-38,53*
Cc1noc(C)c1-c1nc(NCCO)c2ncn(Cc3ccc(C(F)(F)F)cc3)c2n1,-10,0

# Source: PubChem (The Scripps Research Institute Molecular Screening Center)
